Compound activity as filed in PubChem BioAssay.
This is one part of a sample in which hits are shown more often than they occur.
Artemis inh: inhibitors of human Artemis endonuclease activity; inhibition, % at 10 µM; Q96SD1; 30,000 compounds, 0.78% hits; recombinant Artemis, quenched FAM hairpin cleavage fluorescence; AID 686954;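 active means at 10 µM dose, at least 30% inhibition, measured as corrected fluorescence normalized to stimulator and neutral control wells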
Target sequence (Q96SD1 whole entry, looked up): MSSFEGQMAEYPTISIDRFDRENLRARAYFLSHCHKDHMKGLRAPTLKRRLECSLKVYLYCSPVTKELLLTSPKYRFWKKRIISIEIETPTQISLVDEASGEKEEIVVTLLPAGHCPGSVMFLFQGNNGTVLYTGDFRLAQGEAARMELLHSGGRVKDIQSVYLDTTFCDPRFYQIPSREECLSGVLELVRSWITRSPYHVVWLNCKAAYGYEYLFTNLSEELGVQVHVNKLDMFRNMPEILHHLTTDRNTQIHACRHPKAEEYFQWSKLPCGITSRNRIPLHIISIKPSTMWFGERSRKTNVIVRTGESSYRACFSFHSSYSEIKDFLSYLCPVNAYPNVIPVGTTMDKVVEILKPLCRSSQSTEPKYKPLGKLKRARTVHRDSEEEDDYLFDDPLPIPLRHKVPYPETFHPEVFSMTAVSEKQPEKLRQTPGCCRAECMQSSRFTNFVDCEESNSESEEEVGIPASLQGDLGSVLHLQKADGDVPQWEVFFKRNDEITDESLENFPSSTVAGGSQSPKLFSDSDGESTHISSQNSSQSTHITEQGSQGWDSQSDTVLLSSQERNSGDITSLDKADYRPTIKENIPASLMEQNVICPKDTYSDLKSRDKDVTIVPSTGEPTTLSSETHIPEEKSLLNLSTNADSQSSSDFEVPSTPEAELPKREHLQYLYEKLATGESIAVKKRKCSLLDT
A number is an active result; i = inactive.

SMILES	Artemis inh
Cn1c(-c2ccc(C=O)s2)nc2c3ccccc3c3ccccc3c21	46.1
CC(=O)N(C)/C=C1\Sc2ccccc2C1=O	i
C1CCC(c2nn3c(-c4n[nH]c5c4CCC5)nnc3s2)CC1	i
CC(C(=O)Nc1ccc2c(c1)OCCO2)N1CCN(C(=O)c2ccco2)CC1 (stereo not drawn)	i
Cc1csc(Nc2ccccc2C(F)(F)F)n1	i
CCCC(=O)c1c[nH]c(C(=O)NCCc2ccccn2)c1	i
NC(=O)C1(N2CCCCC2)CCN(C(=O)NC2CCCCC2)CC1	i
CCCC(=O)N1CCN(c2ccc(NC(=O)C(C)(C)C)cc2)CC1	i
CCCCn1c(=NC(=O)c2ccc3c(c2)OCO3)c(C#N)cc2c(=O)n3cccc(C)c3nc21	40
c1ccc2c(SCc3cn4cccnc4n3)ncnc2c1	i
CCN(CC)C(=O)CSC1=C(C#N)C(c2cccs2)C=C(C)N1 (stereo not drawn)	i
O=C(O)c1cc(-c2ccccc2Cl)n[nH]1	i
CC(Sc1nnc(C2CCCCC2)n1N)C(=O)NCc1ccc2c(c1)OCO2 (stereo not drawn)	i
c1ccc(-c2cn3c(n2)SCC3)cc1	i
CCC(=O)N(C)/C=C1\Sc2ccccc2C1=O	i
O=C1c2ccccc2C(=O)N1CSc1nnc2c3ccccc3n(CCc3ccccc3)c2n1	i
COc1ccc(OC)c(NC(=S)NCc2ccco2)c1	i
CCCn1c2ccccc2c2nnc(SC(CC)C(=O)Nc3cc(C)on3)nc21 (stereo not drawn)	i
CCc1nnc(N2C(=O)c3cccc4cccc(c34)C2=O)s1	i
Brc1ccc2nc3c(n2c1)CCCC3	i
COC(=O)C1=C(C)N=C2SC(C#N)=C(N)N2C1c1ccc(OCc2ccccc2)cc1 (stereo not drawn)	i
Cc1nnc(SCC(=O)NC(=O)NCc2ccco2)n1Cc1ccccc1	i
Cc1cc(NC(=O)CSc2nc3ccccc3c(=O)n2-c2ccccc2)no1	i
COC(=O)CNC(=O)CN1C(=O)N(c2cccc(Cl)c2)C(N(O)C(=O)Nc2cccc(Cl)c2)C1(C)C (stereo not drawn)	i
CCc1nc(SCc2ccc(F)cc2)[nH]c(=O)c1C#N	i
SMILES	Artemis inh
CSc1nc(N(CCO)CCO)c2sc3nc(-c4ccco4)c4c(c3c2n1)CCC4	46
CCOC(=O)/C(C#N)=C1/C=Cc2ccccc2N1CC	i
CC12CCC(C(=O)NCc3ccc4c(c3)OCO4)(C(=O)C1=O)C2(C)C (stereo not drawn)	i
COc1cc(NCCCC(C)N)c2ncccc2c1 (stereo not drawn)	55.3
Oc1c(Br)cc(C2N=C(c3ccccc3Cl)NO2)cc1Br (stereo not drawn)	31.2
CN(C)/C=C(/C#N)C(=O)c1cccc(Oc2ccc(C(C)(C)C)cc2)c1	i
O=C(Cc1ccc(Cl)cc1)NCC(=O)N1CCCC1	i
COc1ccc(-c2nnc(SCC(=O)NC(C)C)n2CC2CCCO2)cc1OC (stereo not drawn)	i
O=C(CCNS(=O)(=O)c1cccs1)N1CCc2ccccc2C1	i
Cc1cc(C)n2nc(C(=O)OCCOc3ccc(F)cc3)nc2n1	i
CCCS(=O)(=O)N1CCC(C(=O)NCCCOCC)CC1	i
O=C1c2ccccc2C(=O)c2c1ccc(C(=O)N1CCCCC1)c2NCCO	i
COc1ccc(NC(=O)CSc2nc(C)cc(C)n2)cc1	i
CCn1c(SCC(=O)Nc2sc3c(c2C#N)CCCC3)nnc1-c1ccco1	i
Cc1cc(C)cc(OCC(=O)OCC(=O)c2c(N)n(C)c(=O)n(C)c2=O)c1	i
N#Cc1ccc(-c2ccccc2)nc1SCC(=O)c1cc2ccccc2oc1=O	i
O=C(Nc1ccc(NC(=S)NC(=O)C(c2ccccc2)c2ccccc2)cc1)c1ccccc1	i
C=C(C)c1cccc(C(C)(C)NC(=O)N2CCN(C/C=C/c3ccccc3)CC2)c1	i
CCOC(=O)c1cc2c(=O)n3cccc(C)c3nc2n(CC2CCCO2)c1=NC(C)=O (stereo not drawn)	i
COc1ccc(Nc2nc(Nc3ccc(OC)cc3)nc(SC3=NCCS3)n2)cc1	79.4
CSc1nnc2c3cc(C)ccc3n(Cc3ccccc3)c2n1	37
CCOC(=O)c1c(O)c2ccccc2n(-c2ccccc2)c1=O	i
CC(C)(C)NC(=O)C1Cc2ccccc2CN1C(=O)Nc1ccccc1Cl (stereo not drawn)	i
Cc1cccc(NC(=O)c2ccc3ccccc3n2)c1C	i
CC(NC(=O)NCc1cccnc1)(C(F)(F)F)C(F)(F)F	i
SMILES	Artemis inh
C=CC[N+](C)(C)C/C(Cl)=C(\Cl)c1ccccc1	i
CCOc1ccccc1NC(=O)C(Sc1ccccc1)c1ccccc1 (stereo not drawn)	i
c1ccc(-c2cn3nc4c(nc3n2)CCCC4)cc1	34
CCOC(=O)/C=c1\s/c(=C(\C#N)C(=O)OCC)n(-c2ccccc2)c1=O	31
Cc1cc(NC(=O)c2sccc2C)n(-c2cccc(Cl)c2)n1	i
CC(C)C(=O)Nc1ccc(N2CCCC2)cc1	i
Cc1c(Br)c([N+](=O)[O-])nn1CC(=O)N1CCCc2ccccc21	i
O=C(c1cc(-c2ccncc2)nc2ccccc12)N1CCN(S(=O)(=O)/C=C/c2ccccc2)CC1	i
O=c1cc(-c2ccccc2)n(S(=O)(=O)c2ccc3ccccc3c2)o1	i
Fc1ccc(Oc2nccc(-c3ccc(Cl)cc3)n2)cc1	i
Cc1nnc(NC(=O)Cn2cnc3c2c(=O)n(C)c(=O)n3C)s1	i
CCn1c(SCC(=O)Nc2oc(-c3ccccc3)c(-c3ccccc3)c2C#N)nnc1-c1ccco1	i
OC1CCN(c2c3c(nc4cc(-c5ccc(Cl)cc5)nn24)CCC3)CC1	i
CCCCN1C(=O)NC2NC(=O)NC21 (stereo not drawn)	i
COC(=O)C1=C(C)NC(=O)NC1c1cccc(OC)c1OCc1ccccc1 (stereo not drawn)	i
O=C(Cc1ccccc1)Nc1ccc(N2CCCC2)cc1	58.8
N#Cc1c(NC(=O)CSc2ncnc3sccc23)oc(-c2ccco2)c1-c1ccco1	31.3
Cc1ccc(NC(=O)CN2CC(C)SC2=NC2CCCCC2)cc1 (stereo not drawn)	i
Cc1cc(/C=N/n2cnnc2)c(C)n1-c1ccc(OCc2ccc(Cl)cc2)cc1	32.8
O=C1CC(c2ccco2)Cc2nc(Nc3nc(-c4ccccc4)c4ccccc4n3)ncc21 (stereo not drawn)	34
O=c1oc2c3c4c(cc2c2c1CCC2)OCCN4CCC3	i
COc1ccc(Cn2nnnc2C(c2cc(OC)ccc2OC)N2CCC(C(N)=O)CC2)cc1 (stereo not drawn)	i
Cc1ccc(SCC(=O)Nc2cccc(NC(=O)c3ccco3)c2)cc1	i
COc1ccc(-c2nnn(CCc3nn[nH]n3)n2)cc1	i
CC(C(=O)O)N1C(=O)/C(=C/C=C/c2ccco2)SC1=S (stereo not drawn)	40
SMILES	Artemis inh
CS(=O)(=O)Nc1cccc(C(=O)CC2(O)C(=O)Nc3ccc(Br)cc32)c1 (stereo not drawn)	i
Cc1ccc(Nc2nc3c(c(=O)[nH]c(=O)n3C)n2Cc2ccc(F)cc2)cc1	i
Cc1cc(C(=O)OCC(=O)N(C)C2CCS(=O)(=O)C2)c(C)n1-c1ccccc1 (stereo not drawn)	i
CC(Sc1nnc(-c2cccs2)n1-c1ccccc1)C(=O)NCc1ccc2c(c1)OCO2 (stereo not drawn)	i
Cc1cccc2cc(=O)[nH]c(C)c12	i
COc1cccc(/C=N/NC(=O)c2c(-c3ccccc3)noc2C)c1O	i
CC(C)CC(=O)Nc1ccccc1Oc1ccccc1	i
COc1cccc(/C=N/Nc2nn3cnnc3c3ccccc23)c1O	35
Cc1cc(C)c(S(C)(=O)=O)c(Oc2ccc(C(C)(C)C)cc2)n1	i
Cc1cc(Cl)ccc1OCCCC(=O)NCC1CCCO1 (stereo not drawn)	i
COc1ccccc1-c1nnc(SCC(=O)c2ccc(C3CCCCC3)cc2)n1Cc1ccco1	i
COc1ccccc1CN(C(=O)c1ccco1)C(C(=O)NC1CCCC1)c1ccncc1 (stereo not drawn)	83
CCCCCCOc1ccc(/C(N)=N/O)cc1	i
